{"source": "PubChem BioAssay (NCATS)", "note": "Inconclusive results are not listed. Where a call stands in place of a potency, no number is given. Calls of active or inactive are those of the source. Calls come from the whole dose curve; as a rule, active = well fitted curve in the direction sought with a large enough effect; inconclusive = small, poorly fitted or top-dose-only effect, or another doubt; inactive = no such curve, though single readings can be large; an effect the other way counts as inactive or inconclusive.", "data": [{"test_system": "not listed separately", "assay": "Primary qHTS for inhibitors of nuclear receptor binding SET domain protein 2 (NSD2) in an isogenic RCH-ACV NSD2 p.E1099K mutant (9B) (AID 1645876); note: nearly all actives have a fitted effect of over 70% in size; note: potency is the fitted concentration of half-maximal effect", "conditions": "RCH-ACV NSD2 E1099K (9B) viability, CellTiter-Glo, 72 h; series mostly up to 44.9 µM", "values": [{"smiles": "Cn1cc(C2=C(c3ccc(Cl)cc3Cl)C(=O)NC2=O)c2ccccc21", "Potency": "6.51 µM (active)"}, {"smiles": "CCC1C(=O)OCC1Cc1cncn1C", "note": "(stereo unspecified)", "Potency": "inactive"}, {"smiles": "CN1CC(=O)N/C1=N/C(=O)Nc1cccc(Cl)c1", "Potency": "inactive"}]}, {"target": "Rap guanine nucleotide exchange factor 3 (Homo sapiens) (UniProt O95398)", "sequence (O95398 whole entry, looked up)": "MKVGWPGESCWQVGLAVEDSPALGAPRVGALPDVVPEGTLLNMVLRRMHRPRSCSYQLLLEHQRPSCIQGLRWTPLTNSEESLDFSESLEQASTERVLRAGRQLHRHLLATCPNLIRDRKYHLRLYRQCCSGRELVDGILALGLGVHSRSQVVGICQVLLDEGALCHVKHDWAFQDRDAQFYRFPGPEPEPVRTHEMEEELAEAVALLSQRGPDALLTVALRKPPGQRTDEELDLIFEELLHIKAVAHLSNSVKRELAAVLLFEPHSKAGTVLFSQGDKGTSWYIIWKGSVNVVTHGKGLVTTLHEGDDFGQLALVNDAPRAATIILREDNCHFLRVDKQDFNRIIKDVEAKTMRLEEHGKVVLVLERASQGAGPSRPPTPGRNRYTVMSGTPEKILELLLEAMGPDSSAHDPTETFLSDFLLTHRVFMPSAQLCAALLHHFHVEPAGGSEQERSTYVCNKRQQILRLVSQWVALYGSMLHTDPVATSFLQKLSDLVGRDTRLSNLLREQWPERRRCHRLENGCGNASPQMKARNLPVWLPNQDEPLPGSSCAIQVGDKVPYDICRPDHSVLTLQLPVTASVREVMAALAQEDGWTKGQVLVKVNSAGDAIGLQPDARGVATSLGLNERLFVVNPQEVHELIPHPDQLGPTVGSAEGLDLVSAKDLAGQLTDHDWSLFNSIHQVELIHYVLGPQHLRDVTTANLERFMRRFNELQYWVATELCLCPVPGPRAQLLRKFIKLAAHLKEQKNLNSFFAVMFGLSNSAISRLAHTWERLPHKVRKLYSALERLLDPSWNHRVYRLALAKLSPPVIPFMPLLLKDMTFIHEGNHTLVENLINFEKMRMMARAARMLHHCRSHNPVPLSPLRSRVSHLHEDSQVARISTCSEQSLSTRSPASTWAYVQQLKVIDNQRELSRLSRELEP", "assay": "Confirmatory qHTS for agonist of cAMP-regulated guanine nucleotide exchange factor 3 (EPAC1) (AID 1645881);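 note: EPAC1 catalysed release of BODIPY-GDP from Rap1B seen as fluorescence loss; nearly all actives have a fitted effect of over 75% in size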", "conditions": "EPAC1 Rap1B BODIPY-GDP exchange fluorescence; series mostly up to 154 µM", "values": [{"smiles": "N#C/C(=C\\c1ccc(O)c(O)c1)C(=O)c1ccc(O)c(O)c1", "Potency": "inactive"}, {"smiles": "Cn1cc(C2=C(c3ccc(Cl)cc3Cl)C(=O)NC2=O)c2ccccc21", "Potency": "inactive"}, {"smiles": "Oc1cc2c(cc1O)CN(C(=S)NCCc1ccc(Cl)cc1)CCC2", "Potency": "inactive"}]}]}
